RAD52 anneal inh: RAD52 DNA annealing inhibitors, primary screen, biochemical, FRET, single point, set 2 | inhibition, % at 18.7 µM | actives 0.46% (n = 360,000) | recombinant RAD52 DNA annealing, FRET fluorescence | DNA repair protein RAD52 homolog (Homo sapiens), P43351;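 active = every replicate showing at least 50% inhibition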
RAD54 branch: inhibitors of human RAD54 branch migration, primary screen, biochemical, fluorescence, single point; DNA repair and recombination protein RAD54-like (Homo sapiens), Q92698; RAD54 Holliday junction branch migration, FAM/BHQ fluorescence; inhibition, % at 10.4 µM; actives 0.14% (n = 360,000); AID 602329, 2012;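 active = mean normalized replicate activity at least 40 and at least half of replicates scoring 40 or more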;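 also: inhibitors cause a drop in the FAM fluorescence signal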
Target sequence (Q92698 whole entry, looked up): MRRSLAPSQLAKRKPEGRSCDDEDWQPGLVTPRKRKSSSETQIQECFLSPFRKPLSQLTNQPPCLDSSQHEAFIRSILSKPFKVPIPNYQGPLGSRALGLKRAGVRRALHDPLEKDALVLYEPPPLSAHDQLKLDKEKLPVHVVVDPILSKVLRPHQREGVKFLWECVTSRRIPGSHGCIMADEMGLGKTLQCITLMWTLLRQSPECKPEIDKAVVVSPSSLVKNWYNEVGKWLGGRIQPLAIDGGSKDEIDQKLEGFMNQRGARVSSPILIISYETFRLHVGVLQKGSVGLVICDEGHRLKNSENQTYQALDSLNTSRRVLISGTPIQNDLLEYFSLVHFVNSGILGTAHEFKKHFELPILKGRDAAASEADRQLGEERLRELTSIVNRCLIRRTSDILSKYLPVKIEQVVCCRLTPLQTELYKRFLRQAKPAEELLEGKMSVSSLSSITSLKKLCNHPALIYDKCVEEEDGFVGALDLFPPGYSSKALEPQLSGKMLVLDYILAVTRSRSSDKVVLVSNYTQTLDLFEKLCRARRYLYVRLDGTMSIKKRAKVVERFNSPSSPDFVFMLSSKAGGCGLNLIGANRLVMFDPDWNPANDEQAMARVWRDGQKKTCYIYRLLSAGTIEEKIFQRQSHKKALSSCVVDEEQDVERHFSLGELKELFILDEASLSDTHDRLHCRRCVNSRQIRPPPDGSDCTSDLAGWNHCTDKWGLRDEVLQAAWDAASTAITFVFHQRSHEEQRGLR
GSIS activator: GLuc luminescence reporter in INS-1E cells, primary screen for activators of glucose-dependent secretion of insulin. INS-1E GLuc reporter insulin secretion, 2-3 h. activation, % at 16.6 µM. actives 0.61% (n = 370,000). AID 743287, 2014;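 active = lowest replicate activation of at least 40%, so every replicate reaches that level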
MLL AF4-AF9 inh: inhibitors of AF4 peptide binding to AF9, primary screen, biochemical, AlphaScreen, biotin-AF4 peptide, FLAG-AF9, single point; inhibition, % at 10 µM; actives 0.47% (n = 350,000); AID 651704, 2012;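 active = every replicate reaching a set inhibition limit, whatever the replicate mean, cut at about 25% in these data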
PGC1a acetyl inh: inhibitors of PGC1a acetylation signal, primary screen, cell-based, U2OS, AlphaScreen, inhibitor mode. AlphaScreen anti-acetyl-lysine; with virally co-expressed GCN5 acetyltransferase. inhibition, % at 15.6 µM. actives 0.17% (n = 350,000). AID 651687, 2012;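 active = every replicate shows inhibition of at least 40%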
ERAP1 inh: human ERAP1 aminopeptidase inhibitors, primary screen, biochemical, single point, plate reader; Endoplasmic reticulum aminopeptidase 1 (Homo sapiens), Q9NZ08; recombinant ERAP1, Leu-AMC fluorescence, 60 min; inhibition, % at 10.7 µM; actives 0.15% (n = 340,000); AID 652197, 2013;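 active = mean replicate inhibition of at least 30%, or all replicates individually reaching that 30% level; inactive = mean below 30% and not every replicate reaching it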
Numbers stand for hits; 0 = inactive; ? = inconclusive; - = no result shown; ! = a repeat was not active. Only some compounds are listed: those with a hit (about 1.4% of all), similar ones and a draw of the others.

SMILES	RAD52 anneal inh	RAD54 branch	GSIS activator	MLL AF4-AF9 inh	PGC1a acetyl inh	ERAP1 inh
COc1ccc(NC(=O)N2[C@@H]3CNC[C@H]2C3c2ccc(-c3ccc(F)cc3)cc2)cc1 (stereo partly drawn)	57	-	0	0	0	0
CCCCc1c(-c2ccc(OC)c(OC)c2)ncn1CCc1ccccc1OC	0	-	0	0	-	0
CCOc1ccc(CN2C(=O)c3ccccc3C2=O)cc1C(=O)NC1CC(C)(C)NC(C)(C)C1	0	0	0	0	0	49.2
COc1ccc2nc3cccc(OC)c3nc2c1	0	0	0	0	-	0
CO[C@H]1CN(C)C(=O)c2cc(NC(=O)c3ccccc3F)ccc2OC[C@H](C)N(C(=O)c2ccccc2F)C[C@H]1C	0	0	0	0	0	0
COc1ccc2c3c([nH]c2c1)[C@H](CO)N(Cc1ccccc1)CC31CCN(C(=O)Cc2ccccc2)CC1	-	-	0	-	0	-
COc1cc2ccccc2cc1C(=O)N(CCN(C)C)c1nc2c(F)cc(F)cc2s1	0	0	0	?	0	0
CCOC(=O)CCc1c(C)nc(SCC(=O)O)c(C#N)c1C	-	0	-	-	0	-
CCc1nnc(NC(=O)CSc2nnc3nc(C)cc(C)n23)s1	0	0	43	0	-	0
CN(C)CC(=O)Nc1ccc2c(c1)[C@H]1C[C@@H](CC(=O)NCCN3CCCCC3)O[C@@H](CO)[C@H]1O2	0	0	0	0	0	0
COc1ccc(-c2ccc(C3[C@@H]4CN(S(=O)(=O)c5cccc(C)c5)C[C@H]3N4)cc2)cc1 (stereo partly drawn)	70.7!	-	0	0	0	0
CC(=O)c1cccc(N(CC(=O)NC2CCCCC2)C(=O)Cn2nnc(-c3ccccc3)n2)c1	0	0	61	0	-	0
CS(=O)(=O)N1CCCC(C(=O)NCc2ccccn2)C1 (stereo not drawn)	0	0	0	0	47	0
COCCN(CC(=O)NC1CCCCC1)C(=O)/C=C/C(=O)c1ccc(OC)cc1O	0	-	49	0	-	0
COc1ccccc1CCn1cnc(-c2ccccc2F)c1CC(C)C	0	-	41.9	0	-	0
COc1ccc(NC(=O)Cn2cnc3ccccc3c2=O)cc1OC	0	-	0	0	0	0
C[C@@H]1CN([C@H](C)CO)C(=O)Cc2cc(NS(=O)(=O)c3cccs3)ccc2O[C@H]1CN(C)Cc1ccncc1	-	0	0	-	0	-
COc1cccc(-c2ccc(C3[C@@H]4CN(Cc5cccc(F)c5)C[C@H]3N4)cc2)c1 (stereo partly drawn)	53	-	755!	0	97!	0
C[C@H](CO)N1C[C@H](C)[C@@H](CN(C)C(=O)CCC(F)(F)F)OCCCC[C@H](C)Oc2ccc(NC(=O)CCCN(C)C)cc2C1=O	-	0	0	-	0	-
COc1ccc(-c2ccc(SCC(=O)c3cccs3)nn2)cc1OC	0	-	42.9	0	0	0
COC(=O)CSc1ccc2nnc(-c3ccc(OC)c(OC)c3)n2n1	0	0	0	32.5	0	0
Cc1ccc(S(=O)(=O)N[C@H]2CC[C@H](CCNC(=O)c3ccccc3F)O[C@H]2CO)cc1	0	0	0	0	0	0
CN(C)CCCNc1c2c(nc3cc(-c4cccc(F)c4)nn13)CCC2	0	0	0	0	0	0
S=c1[nH]nc(NCCCN2CCOCC2)s1	0	-	0	0	-	86
CN1C2=NCCN2C(=O)c2cc(Cl)ccc21	0	-	0	0	-	111
O=C(CN1CCOCC1)N[C@@H]1CC[C@H](CCNC(=O)C2CCC2)O[C@@H]1CO	0	0	0	0	0	0
Cc1ccc(-c2ccc(C3[C@@H]4CN(S(=O)(=O)c5ccccc5)C[C@H]3N4)cc2)cc1 (stereo partly drawn)	98!	-	0	0	0	0
Cc1ccc(CNC(=O)Cn2c(=O)c3sccc3n(Cc3ccc([N+](=O)[O-])cc3)c2=O)cc1	-	-	42.3	-	-	-
COc1ccc(CN(C)C[C@@H]2OCCCC[C@@H](C)Oc3ccc(NS(=O)(=O)c4ccc(Cl)cc4)cc3C(=O)N([C@@H](C)CO)C[C@H]2C)cc1	0	0	0	0	0	0
COc1ccc(/C=N/NC(=O)Cn2cnc3ccccc3c2=O)cc1OC	-	0	56	-	?	-
